Compound activity deposited in PubChem BioAssay by several laboratories.
L929 necroptosis – L929 zVAD cell death inhibition | AID 1377 | L929 zVAD necroptosis rescue, ATP luminescence, 24 h; with zVAD 60 µM | viability rescue, % at 10 µM | hit rate 0.38% among 220,000;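 active means activation, scaled between plate controls, above about 75%, limit read from the data; inactive means activation under that limit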;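 further: 0% = zVAD with DMSO and 100% = DMSO alone without zVAD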
PKD1 kinase inh – inhibitors of human PKD1 kinase | Q15139 | PKD1 kinase fluorescence polarization assay | inhibition, % (test concentration not listed) | hit rate 0.056% among 200,000 | AID 797; in the data active means inhibition above about 50%
TNF death inh – blocks TNF-alpha induced death of Jurkat FADD-/- cells; activation (protection from cell death), % at 10 µM; hit rate 0.068% among 220,000; Jurkat FADD-/- TNF necroptosis rescue, ATP luminescence, 24 h; 0 = TNF only, 100 = no-TNF cells;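 active means activation, meaning protection from cell death, of at least 50% relative to plate controls; inactive means activation below 50%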;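 further: necroptosis triggered by 40 ng/mL TNF-alpha added together with compound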
PERK inhibitor – blocks human PERK kinase; hit rate 0.17% among 220,000; AID 1416; CHO PERK-DD fusion, SEAP luminescence translation reporter; inhibition, % at 5.6 µM; Q9NZJ5;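 active means inhibition above the mean inhibition of all tested compounds plus 3 SD, set separately per screening campaign, cut at about 2.9% in these data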;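 further: PERK kinase domain activated by AP20187 dimerizer at 100 nM; 0% = DMSO with dimerizer and 100% = rapamycin at 8.4 µM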
Target sequence (Q9NZJ5 whole entry, looked up, the tested form may be a part): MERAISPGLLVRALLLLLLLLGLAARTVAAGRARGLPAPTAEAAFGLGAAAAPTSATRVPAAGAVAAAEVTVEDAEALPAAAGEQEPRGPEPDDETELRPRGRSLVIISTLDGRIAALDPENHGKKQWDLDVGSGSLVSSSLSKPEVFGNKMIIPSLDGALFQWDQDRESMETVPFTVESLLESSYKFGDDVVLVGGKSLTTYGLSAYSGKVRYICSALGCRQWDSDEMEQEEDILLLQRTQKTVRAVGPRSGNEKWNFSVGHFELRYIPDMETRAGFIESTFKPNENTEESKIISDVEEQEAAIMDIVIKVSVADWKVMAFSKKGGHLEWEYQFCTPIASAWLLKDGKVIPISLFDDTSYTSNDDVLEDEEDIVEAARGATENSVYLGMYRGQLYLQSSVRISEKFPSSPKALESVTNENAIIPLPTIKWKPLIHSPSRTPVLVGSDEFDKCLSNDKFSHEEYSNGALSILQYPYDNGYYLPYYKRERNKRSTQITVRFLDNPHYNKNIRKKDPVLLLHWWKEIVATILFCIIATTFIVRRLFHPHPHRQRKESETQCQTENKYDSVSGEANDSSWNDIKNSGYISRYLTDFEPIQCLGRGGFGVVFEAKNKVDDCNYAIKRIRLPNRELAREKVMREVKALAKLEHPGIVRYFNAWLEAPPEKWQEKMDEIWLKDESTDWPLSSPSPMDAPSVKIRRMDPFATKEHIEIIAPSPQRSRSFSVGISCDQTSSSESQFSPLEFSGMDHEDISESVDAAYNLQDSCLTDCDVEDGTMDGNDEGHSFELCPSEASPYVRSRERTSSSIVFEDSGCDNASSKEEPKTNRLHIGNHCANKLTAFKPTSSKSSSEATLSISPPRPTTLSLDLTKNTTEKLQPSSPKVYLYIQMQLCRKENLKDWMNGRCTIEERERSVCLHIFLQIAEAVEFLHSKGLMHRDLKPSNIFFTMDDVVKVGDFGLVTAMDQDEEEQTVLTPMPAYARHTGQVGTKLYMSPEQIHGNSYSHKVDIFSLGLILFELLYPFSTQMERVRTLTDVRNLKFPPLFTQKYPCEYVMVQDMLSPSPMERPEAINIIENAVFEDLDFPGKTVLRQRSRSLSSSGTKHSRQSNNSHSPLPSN
DTT redox prof – compounds producing H2O2 with reducing agent – biochemical, NIH compound library profiling, artefact control for MLSCN library redox annotation, primary screen; DTT-dependent redox cycling H2O2, phenol red/HRP absorbance; 100% = 100 µM peroxide control, 0% = buffer; activation, % at 10 µM; hit rate 0.03% among 200,000; AID 878;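 active means activation of at least 50% relative to the plate's high and low controls in the primary single-dose screen; inactive means activation below 50%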;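 further: compound incubated with DTT at 0.8 mM final as the reducing agent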
WT yeast gro inh – growth inhibition of WT yeast, mitochondrial fusion screen; mitochondrial fusion phenotypic screen, WT strain; inhibition, % at 10 µM; hit rate 2.1% among 190,000; AID 1362; in the data active means inhibition above about 58%; tested in S. cerevisiae
zVAD necrop conf – confirmed blocker of zVAD induced death in L929 cells; shares compounds with L929 necroptosis; L929 zVAD-induced necroptosis rescue, ATP luminescence, 24 h; activation (protection from necroptosis), % at 10 µM; hit rate 16% among 760; AID 463117;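 active means mean protection from necroptosis of at least 50% over duplicate tests; inactive means mean protection below 50%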;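 further: 0% = cells with zVAD alone and 100% = vehicle cells without zVAD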
* = called active by the depositor; . = no result given; ! = not confirmed by another sample. An excerpt weighted towards active compounds, which were near 2.4% of everything screened.

SMILES	L929 necroptosis	PKD1 kinase inh	TNF death inh	PERK inhibitor	DTT redox prof	WT yeast gro inh	zVAD necrop conf
Cc1ccc(SCC(=O)NC(=O)Nc2ccc3c(c2)OCCO3)cc1C	0	-6	1	1	.	1	.
Cc1ccccc1OCC(=O)Nc1ccc(Cc2ccncc2)cc1	79*	-20	3	0	0	32	13
Nc1ccc(Nc2nc(-c3cc4ccccc4oc3=O)cs2)cc1	80*	-3	-6	-1	-1	5	4
CCN1CCN(Cc2ccc(NC(=O)c3ccc(C)c(NC(=O)c4ccnnc4)c3)cc2C(F)(F)F)CC1	76*	.	5	.	.	.	56*
Cc1ccc2c(c1)C(C)CC(C)(C)N2C(=O)NC1CCCCC1 (stereo not drawn)	88*	-1	7	1	1	-7	82*
N#Cc1cccc(NC(=O)COc2ccc(-n3ccnc3)cc2)c1	77*	3	-2	1	0	-12	68*
O=C(CSc1nnc(-c2ccccc2Br)o1)N1CCN(C(=O)c2ccco2)CC1	86*	-14	-1	0	0	-9	38
CC(C)(C)c1cc(NC(=O)Nc2ccc(Cl)cc2Cl)no1	54	.	3	1	.	.	.
COc1ccc(-c2nnc3sc(C4CCCCC4)nn23)cc1OC	76*	-4	-3	-1	1	14	1
Cc1ccc(Cl)cc1N1CCN(S(C)(=O)=O)CC1	0	-2	0	1	0	2	.
COc1cc(/C=N/Nc2nc3ccccc3[nH]2)cc(Br)c1OCC(=O)N(C)C	75*	-2	64*	-1	0	21	60*
O=C(Cc1c(F)cccc1Cl)Nc1ccc(S(=O)(=O)NCC2CCCO2)cc1 (stereo not drawn)	-1	5	2	0	-1	16	.
CCCc1nn(C)c(C(N)=O)c1[N+](=O)[O-]	5	-5	0	1	0	-7	.
CCOC(=O)c1ccc2[nH]c3c(c2c1)CCCC3C(=O)OCC (stereo not drawn)	75*	4	3	-1	2	1	29
COc1cc(OC)cc(C(=O)Oc2ccc(/C=N/Nc3nc4ccccc4s3)cc2OC)c1	77*	-2	3	1	0	25	5
COc1cc2[nH]c3c(Cl)ncnc3c2cc1OC	77*	-1	2	0	-1	2	13
COC(=O)CCc1c(C)[nH]c(C(=O)OCc2ccccc2)c1C	76*	-7	-1	-1	-1	8	1
CCC1(c2ccc(F)cc2)NC(=O)N(CC(=O)Nc2cc(S(=O)(=O)N(C)C)ccc2Cl)C1=O (stereo not drawn)	0	-6	0	0	-2	0	.
Cc1ccc(C(=O)NCc2cccnc2)cc1S(=O)(=O)Nc1ccccc1	1	-3	-1	1	0	1	.
Cc1cc(C(=O)COC(=O)c2ccc(O)cc2)c(C)n1Cc1ccco1	75*	0	-2	1	0	-9	2
Cc1ccc(C2=NNC(=O)C(c3ccc(Cl)cc3)C2)cc1 (stereo not drawn)	0	6	0	-1	0	25	.
COc1ccccc1NC(=O)c1ccccc1NS(=O)(=O)c1cccs1	1	-2	0	0	-2	25	.
O=C(Nc1ccc(Cl)cn1)Nc1ccccc1Cl	73	1	2	0	0	-6	.
CC(/C=C/c1ccccc1)=N\NC(N)=S	0	-10	-8	0	-7	18	.
CCOc1cc(/C=N/NC(=O)CCCC(=O)NC2CCCCC2)ccc1O	1	0	2	1	0	-14	.
SMILES	L929 necroptosis	PKD1 kinase inh	TNF death inh	PERK inhibitor	DTT redox prof	WT yeast gro inh	zVAD necrop conf
O=C(Nc1ccccc1)Nc1ccccn1	77*!	-4	1	0	-1	-5	3
Nc1ccc(C(=O)Nc2nccs2)cc1	81*	9	21	0	-1	1	40
C=CCNC(=O)c1ccc(Sc2ccc(C)cc2)c([N+](=O)[O-])c1	0	3	-2	1	3	-6	.
CCOc1ncccc1C(=O)OCC(=O)N(CC)c1ccccc1	1	-4	0	0	0	-12	.
CC1=NN(c2ccccc2)C(=O)/C1=C\c1cc(C)n(-c2cccnc2)c1C	0	.	-2	-2	.	.	.
COc1ccc(-c2cc3nc4c(c(N5CCC6(CC5)OCCO6)n3n2)CCC4)cc1	17	-4	-1	-1	0	0	.
C/C(N)=C(/C#N)C(=O)CSc1nnnn1-c1ccc(C)cc1	0	10	-1	-1	-1	5	.
O=C(NCCC(c1ccccc1)c1ccccc1)c1cccs1	0	-10	4	0	0	39	.
O=C(/C=C/c1cccc(F)c1)Nc1nccs1	88*	-12	31	1	0	19	76*
Cc1ccc(/C=C/C(=O)Nc2nccs2)o1	79*	7	16	0	0	19	6
Oc1ccc(/C=N/N2CCN(C3c4ccccc4-c4ccccc43)CC2)cc1	0	.	0	2	.	.	.
Cc1ccccc1C(=O)Nc1cccc(C(=O)N/N=C/c2cc(Cl)cc([N+](=O)[O-])c2O)c1	-1	1	-1	1	1	2	.
COc1cc(/C=N/Nc2nc3ccccc3s2)ccc1OC(=O)c1ccccc1F	75*	-2	31	1	0	33	75*
C=C(C)C1CC=C(C)/C(=N\NC(=O)CCc2ccccc2)C1 (stereo not drawn)	1	-3	1	1	0	-3	.
CCOc1ccccc1NC(=O)Nc1cnccn1	80*	3	-2	1	-1	-9	2
Cc1ccc(N2C(=O)NC(NC(=O)C3CC3)(C(F)(F)F)C2=O)cc1 (stereo not drawn)	1	-17	-1	1	0	-5	.
CC(C)(C)c1ccc(-c2cn(-c3ccc(Br)cc3)c3[n+]2CCCS3)cc1	3	5	-6	1	0	5	.
COc1ccc(C)cc1NC(=O)c1ccoc1C	0	-7	1	1	0	-9	.
Cc1ccc(/C(O)=C/c2nc3ccccc3oc2=O)cc1	77*	.	17	0	.	.	1
CN(C)S(=O)(=O)c1ccc(Cl)c(NC(=O)CSc2nnnn2-c2ccc(O)cc2)c1	86*	7	9	1	-1	10	88*
O=C(Nc1ccc(NC(=S)NC(=O)C(c2ccccc2)c2ccccc2)cc1)c1ccccc1	78*	-4	-9	-1	-3	.	38
CC(=O)c1sc(Nc2ccccn2)nc1C	96*	-8	-4	0	-1	1	1
CC(C)Cn1c(N)c(C(=O)COC(=O)c2ccc(Cl)cc2)c(=O)n(C)c1=O	-1	4	-2	1	0	23	.
CC(=O)[C@@]1(O)CC[C@H]2[C@@H]3CCC4=CC(=O)CC[C@]4(C)[C@H]3CC[C@@]21C	4	-5	0	1	0	-5	.
COc1ccc(CC(=O)Nc2ccc(C(=O)Nc3nccs3)cc2)cc1OC	83*	0	14	0	-2	-3	63*
